Assay outcomes deposited in PubChem BioAssay by several laboratories.
Bfl-1 A1 inh – inhibitors of the anti-apoptotic protein A1, read as caspase activation. MEF A1-2A-BIM cells, Caspase-Glo 3/7 luminescence, 3 h; percent of clofoctol response, vehicle zero. caspase activation, % (no concentration beside the values). hit rate 0.066% among 330,000. AID 2462;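 active = over half of replicate activation scores above 10%, or exactly half above 10 with the replicate mean above 10; inconclusive = replicate mean below 10 yet half the replicates above 10; inactive = over half of replicates below 10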
Beta apoptosis – beta cell apoptosis inhibition; INS-1E cytokine-induced death, ATP luminescence, 48 h; percent of positive-control rescue, neutral wells zero; protection from apoptosis, % (no concentration beside the values); hit rate 0.8% among 300,000;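 active = Every replicate reaches about 75%, or at least half do and their mean reaches it too, limit read from the data; inconclusive = At least half of replicates reach the limit but their mean does not; inactive = Under half of replicates reach the limit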;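 also: higher means more ATP so stronger rescue from cytokine killing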
CSC inhib – cancer stem cell inhibition. AID 2717. hit rate 1.1% among 300,000. inhibition, % at 7.5 µM. cancer stem cell-like cells viability, luminescence; in the data active = inhibition above about 75%; inconclusive = no clear call, values can overlap the other calls; tested in HMLE shEcad cells
aSyn UTR inh – MLPCN primary screen, SNCA 5' untranslated region. hit rate 0.82% among 300,000. inhibition, % (tested at 7.5 µM). alpha-synuclein 5'UTR reporter, inhibitor activity; in the data active = inhibition above about 60%; inconclusive = no clear call, values can overlap the other calls;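 also: H4 neuroglioblastoma cells stably carrying SNCA 5'UTR luciferase fusion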
Mdm2 MdmX PPI – inhibitors of human Mdm2/MdmX interaction; inhibition, % at 8 µM; hit rate 3% among 330,000; AID 485346; SaOS-2 split-luciferase Mdm2/MdmX complementation, luminescence; O15151+Q00987;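 active = inhibition of at least 50% at 8 µM in the primary screen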
Target sequence (O15151 whole entry, looked up): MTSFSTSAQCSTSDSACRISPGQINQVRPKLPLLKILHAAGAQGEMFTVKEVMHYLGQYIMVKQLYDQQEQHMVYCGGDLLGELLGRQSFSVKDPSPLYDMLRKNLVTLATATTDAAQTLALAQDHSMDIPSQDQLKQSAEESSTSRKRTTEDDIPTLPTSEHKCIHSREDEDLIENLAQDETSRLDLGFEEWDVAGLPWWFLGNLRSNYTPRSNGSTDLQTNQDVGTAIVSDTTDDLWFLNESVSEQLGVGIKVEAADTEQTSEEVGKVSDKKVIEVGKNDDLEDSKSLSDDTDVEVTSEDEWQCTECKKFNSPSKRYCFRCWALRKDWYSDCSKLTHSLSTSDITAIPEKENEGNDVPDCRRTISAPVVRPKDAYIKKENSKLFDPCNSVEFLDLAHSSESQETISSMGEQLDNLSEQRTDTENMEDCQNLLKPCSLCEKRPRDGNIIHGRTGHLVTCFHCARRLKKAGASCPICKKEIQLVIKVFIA
Target sequence (Q00987 whole entry, looked up): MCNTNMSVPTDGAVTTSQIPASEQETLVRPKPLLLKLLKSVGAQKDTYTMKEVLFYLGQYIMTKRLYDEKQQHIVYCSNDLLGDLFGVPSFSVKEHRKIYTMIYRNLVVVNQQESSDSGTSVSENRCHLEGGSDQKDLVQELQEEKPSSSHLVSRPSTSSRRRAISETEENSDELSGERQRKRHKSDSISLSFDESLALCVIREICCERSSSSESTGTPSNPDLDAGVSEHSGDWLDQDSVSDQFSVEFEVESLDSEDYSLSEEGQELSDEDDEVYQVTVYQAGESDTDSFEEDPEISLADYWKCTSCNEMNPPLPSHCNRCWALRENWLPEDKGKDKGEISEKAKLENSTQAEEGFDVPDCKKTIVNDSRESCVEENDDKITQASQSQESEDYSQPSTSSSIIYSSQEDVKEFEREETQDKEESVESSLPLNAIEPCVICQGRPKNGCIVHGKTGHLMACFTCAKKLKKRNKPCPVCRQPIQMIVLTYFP
Mdm2-MdmX conf – confirmation of human Mdm2/MdmX interaction inhibitors; shares compounds with Mdm2 MdmX PPI; Mdm2-MdmX binding, luminescent assay; inhibition, % at 8 µM; hit rate 55% among 10,000; AID 489028; in the data active = inhibition above about 40%
FLuc counter – full-length luciferase inhibition in Mdm2/MdmX counter-screen. inhibition, % at 8 µM. SaOS-2 full-length luciferase counterscreen, luminescence. hit rate 77% among 6,200. shares compounds with Mdm2 MdmX PPI. AID 504607;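 active = mean inhibition at 8 µM reaching about 37%, which flags the compound as non-specific, limit read from the data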;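 also: p53-null SaOS-2 cells with luciferase driven by a doxycycline-inducible promoter; compound on cells about two nights before reading with doxycycline added after day one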
A number is an active result; - = inactive; ? = inconclusive; . = no result given; + = active, no number. Most compounds without a hit are left out; they make up all but 4.1% or so of the library.

SMILES	Bfl-1 A1 inh	Beta apoptosis	CSC inhib	aSyn UTR inh	Mdm2 MdmX PPI	Mdm2-MdmX conf	FLuc counter
COc1ccc2cc3c(N)nn(C(=O)c4ccccc4Cl)c3nc2c1	-	-	-	65	93	93	51
CC(=O)c1c(C)[nH]c(C(=O)Nc2nc(-c3ccc(Cl)cc3)cs2)c1C	-	-	-	-	-	.	.
CCn1c(=O)c(C(=O)CN2CCN(S(=O)(=O)c3ccccc3)CC2)c(N)n(Cc2ccccc2)c1=O	-	-	-	-	-	.	.
COc1cc2c(cc1OC)C(C)N(C(=O)Nc1cc(C)cc(C)c1)CC2 (centres undefined)	-	.	.	-	-	.	.
COc1ccc(/C=N/Nc2cc(C)nc(-n3nc(C)cc3C)n2)c(OC)c1	-	82.4	-	-	55.0	-	48.5
Cc1ccccc1-c1n[nH]c(=S)n1/N=C/c1c(C)nn(-c2ccccc2)c1C	-	-	-	-	86.8	52.6	102.6
COc1ccc(CCNC(=O)c2cc3c(=O)n4ccccc4nc3n(C3CCCCC3)c2=N)cc1	-	-	-	-	61	-	69
COc1ccc(N(CC(=O)NCc2ccc(F)cc2)C(=O)c2snc(C(N)=O)c2N)cc1	-	-	-	-	-	.	.
Cc1ccc2nc(NC(=O)C3CCN(S(=O)(=O)c4cc([N+](=O)[O-])ccc4Cl)CC3)sc2c1	-	-	-	-	66.7	67.2	47.0
CC(/C=N\Nc1nnc2c(n1)[nH]c1c(C)cccc12)=C\c1ccco1	-	-	-	-	91	40	57
COc1cc(-c2ccc3oc(-c4ccsc4)cc(=O)c3c2)cc(OC)c1OC	-	-	-	.	73	-	.
COc1ccccc1NS(=O)(=O)c1cc(NC(=O)c2[nH]c(C)c(C(C)=O)c2C)ccc1N1CCOCC1	-	-	-	-	61	-	.
CC1CCN(C(=O)c2ccc(NC3=C(Cl)C(=O)N(Cc4ccccc4)C3=O)cc2)CC1	.	.	.	.	57.8	-	.
O=C(N/N=C/c1ccc(Cl)c([N+](=O)[O-])c1)c1cc(-c2ccccc2)nc2ccccc12	-	-	96	-	100	-	.
CN(C1=C(N2CCCCC2)C(=O)c2ccccc2C1=O)c1ccccc1	-	.	.	-	-	.	.
CCn1ccc(C(=O)Nc2ccc3c(c2)CCC3)n1	-	-	-	-	-	.	.
Cc1cc(N2CCOCC2)nc2ccc(NC(=S)NCCC(C)C)cc12	-	-	-	-	-	.	.
COc1ccccc1NC(=O)c1c(N=Cc2c(O)ccc3ccccc23)cnn1C	-	-	?	-	52	-	.
O=C(c1nnsc1S(=O)c1ccc(Cl)cc1)N1CCOCC1 (centres undefined)	.	.	.	-	99	94	53
N#C/C(=N\Nc1cccc(Cl)c1)C(=O)c1ccccc1	-	-	-	-	71	-	.
O=C(CCS(=O)(=O)c1ccccc1)Nc1nc2c(s1)COc1ccccc1-2	-	-	-	-	63	-	.
Cc1ccccc1S(=O)(=O)Cc1ccc(C(=O)N2CC(C)CC(C)C2)o1 (centres undefined)	-	-	-	-	-	.	.
CS(=O)(=O)c1ncc(Cl)c(C(=O)Nc2ccc(OC(F)F)cc2)n1	17.7	?	134.8	-	92.1	99.7	52.4
COc1ccc([N+](=O)[O-])cc1NCc1ccccc1	-	-	-	-	70	-	98
COc1ccc(NS(=O)(=O)c2ccc(C(=O)N(C)Cc3cccs3)cc2)cc1	.	.	.	.	-	.	.
SMILES	Bfl-1 A1 inh	Beta apoptosis	CSC inhib	aSyn UTR inh	Mdm2 MdmX PPI	Mdm2-MdmX conf	FLuc counter
COc1ccc(-c2cc(C3CC3)nc(SCC(=O)c3cccs3)c2C#N)cc1	?	-	-	-	-	.	.
COc1ccc(S(=O)(=O)N2CC(C(=O)O)Oc3ccccc32)cc1 (centres undefined)	-	-	-	-	-	.	.
O=C(Nc1ccc(N2CCOCC2)cc1N1CCOCC1)c1ccc(Br)cc1	-	-	-	-	-	.	.
COc1ccc2ncn(-c3ccccc3)c2c1	-	-	-	-	63	50	42
CSc1nc(N)nc(SCC(=O)Nc2ccc(Cl)cc2)c1C#N	-	-	-	-	-	.	.
Cc1cccc(C)c1NC1=NC(=S)N(c2ccccc2)C12CCOC(C)(C)C2 (centres undefined)	-	-	-	-	-	.	.
O=C(Nc1nc(-c2ccccc2)cs1)c1ccccc1NS(=O)(=O)c1ccc(F)cc1	-	90	121	63	90	89	-
CC1c2cc3c(cc2CCN1C(=O)c1ccc(Br)cc1)OCCCO3 (centres undefined)	-	-	-	-	70	46	47
CCOC(=O)c1c(C)nc2sc(C(=O)Nc3ccc(OC)cc3)c(N)c2c1-c1ccc(OC)cc1	-	-	-	-	58	56	53
COc1ccc(OC)c(C2=NS(=O)(=O)N(C)C(C(=O)Nc3ccc(F)cc3F)=C2)c1	-	-	-	-	-	.	.
COc1ccccc1CNC(=O)Cn1cc(Br)ccc1=O	-	-	-	-	-	.	.
O=C(N/N=C/c1ccc([N+](=O)[O-])o1)c1cc(-c2ccc(-c3ccccc3)cc2)nc2ccccc12	-	-	78	76	64	57	84
O=C(NC(=S)NNC(=O)c1cnccn1)c1ccc(Cl)cc1	-	-	94	?	69	-	48
Cc1nc([N+](=O)[O-])c(SCC(N)=O)n1Cc1ccccc1	-	-	-	-	-	.	.
CC1=C(C(=O)OCc2ccc3c(c2)OCO3)C(c2ccc(F)cc2)NC(=O)N1 (centres undefined)	-	-	-	-	91	92	49
CC(=O)NC1=C(Nc2ccc(N(C)C)cc2)C(=O)c2ccccc2C1=O	-	-	-	-	70	45	115
C#C[C@]1(OC(C)=O)CCC2C3CCC4=CC(=O)CC[C@@H]4C3CC[C@@]21C (some centres undefined)	-	-	-	-	-	.	.
O=C(Nc1ccccc1F)c1ccc([N+](=O)[O-])s1	-	-	-	-	-	.	.
COc1cc(/C=N/NC(=O)c2cc(-c3cccn3C)n[nH]2)cc(OC)c1OC	-	-	-	-	-	.	.
Cc1nnc(NC(=O)c2nc(S(=O)(=O)Cc3ccccc3)ncc2Cl)s1	.	.	.	-	85.2	-	.
CCOc1ccc(CNC(=O)Cn2nc(C)c3c(C)n(-c4ccc(C)cc4)nc3c2=O)cc1	-	-	-	-	-	.	.
Cc1ccc(-c2cc(C(=O)N/N=C/c3ccc([N+](=O)[O-])o3)c3ccccc3n2)o1	-	-	-	.	-	.	.
O=C(NC1CCCc2ccccc21)c1ccc(Br)cc1 (centres undefined)	-	-	-	-	-	.	.
CC(C)Cc1nnc(NC(=O)c2ccc3c(=O)n4c(nc3c2)CCC4)s1	-	-	-	-	-	.	.
CC[C@]1(c2ccccc2)C(=O)N(C(=O)OC)N1C(=O)OC	-	-	-	-	-	.	.
CCCc1nnc(NC(=O)c2nc(S(=O)(=O)Cc3cccc(C)c3)ncc2Cl)s1	?	-	108.0	-	90.0	-	-
O=c1c2ccccc2nc(/C=C/c2c[nH]c3ccccc23)n1CCO	-	-	-	-	-	.	.
